# Compound activity: PubChem BioAssay, The Scripps Research Institute Molecular Screening Center
# Sampled rows, rich in hits. Any-hit rate of the full collection: about 1.9%.
# PLC-gamma1 inh – PLC-gamma1 enzyme inhibitors, primary screen, biochemical, fluorescence, purified enzyme. inhibition, % at 12.2 µM. AID 720700, 2013. fluorogenic substrate. actives 0.84% (n = 370,000). 1-phosphatidylinositol 4,5-bisphosphate phosphodiesterase gamma-1 (Homo sapiens), P19174; in the data active = inhibition above about 9.5%
# MsrA act – bovine MsrA enzyme activators, primary screen, biochemical, absorbance, HTS; purified bovine MsrA, absorbance read-out; actives 0.3% (n = 360,000); activation, % at 10.6 µM; in the data active = activation above about 7.5%;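 note: 0% = vehicle and 100% = reference activator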
# MsrA inh – bovine MsrA enzyme inhibitors, primary screen, biochemical, absorbance, HTS; Methionine sulfoxide reductase A (Bos taurus); purified bovine MsrA, absorbance read-out; inhibition, % at 15.5 µM; actives 0.75% (n = 360,000);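 note: 0% = vehicle wells with enzyme and 100% = reference inhibitor wells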
# PLC-beta3 inh – human PLC-beta3 inhibitors, primary screen, biochemical, fluorescence; actives 0.18% (n = 370,000); Purified PLC-beta3, fluorogenic substrate; inhibition, % at 12.2 µM; 1-phosphatidylinositol 4,5-bisphosphate phosphodiesterase beta-3 (Homo sapiens), Q01970; in the data active = inhibition above about 11%;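 note: 0% = median of compound wells on plate and 100% = full blocker control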
# MsrA conf – bovine MsrA inhibitors, retest, confirmation, biochemical, absorbance, HTS | shares compounds with MsrA inh | purified bovine MsrA, absorbance read-out | inhibition, % at 15.5 µM | actives 41% (n = 2,300) | AID 651822, 2012;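 note: coupled to thioredoxin reductase with NADPH and selenocystamine and DMSO as substrate; 0% = vehicle only and 100% = full effect of reference inhibitor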
# An asterisk follows results filed as active; i = inactive; . = not tested or not shown. Cut-off read from the data, not from the text of the source, unless noted: active = inhibition above about 4.5%; inactive = the rest.
SMILES,PLC-gamma1 inh,MsrA act,MsrA inh,PLC-beta3 inh,MsrA conf
Cc1ccccc1-n1c(SCc2cc(=O)n3ccccc3n2)nc2[nH]ncc2c1=O,-54,1,2,-67,.
COc1ccc(C2CC(=O)C(c3ccc(Cl)cc3)=CN2Cc2ccccc2)cc1 (stereo unspecified),-38,.,0,-59,.
Cc1ccc(/C=N/NC(=O)c2ccc3nc[nH]c3c2)s1,5,-3,7.3*,-1,5.7*
CC(=O)CC[C@@H]1CC[C@]2(CCCN(C(=O)C(C)(C)C)C2)O1,-1,.,.,1,.
COC(=O)[C@]12C[C@H](CC(=O)NCCCN3CCCC3=O)C(=O)N(CCC3=CCCCC3)C1=C[C@H](COCc1ccccc1)O[C@@H]2C,1,.,1,4,.
CN1CCCCC(NC(=O)C2CCCCC2)C1=O (stereo unspecified),-2,.,0,2,.
Cn1cnc([N+](=O)[O-])c1S(=O)(=O)Oc1cccc2ccccc12,-4,-10,14*,-10,7.1*
N#Cc1ccc(Oc2cccc3cccnc23)c([N+](=O)[O-])c1,-143,-9,0,-185,.
Cc1ccc(C(=O)C2=C(O)C(=O)N(CCCN3CCOCC3)C23C(=O)N(C)c2ccccc23)o1 (stereo unspecified),-8,-1,10*,-16,6.2*
O=C(NCc1ccccc1)[C@H]1CCCN1C(=O)[C@H]1CCCN1C(=O)c1ccc(OC(F)(F)F)cc1,3,.,1,-1,.
COc1cccc(CNC[C@H]2O[C@@H](n3ccc(N)nc3=O)[C@H](O)[C@@H]2O)c1OCc1ccc(F)cc1Cl,1,-6,2,-3,.
O=C(N/N=C/c1ccc2c(c1)OCO2)c1ccc2c(c1)OCCO2,-15,-5,4.9*,-32,4
CCc1nc(N)c(C#N)c(-c2cccnc2)c1C,-10,-1,4.7*,-16,1
COc1ccc(/C=C(\CC(=O)O)c2nc3ccccc3o2)cc1,-8,-5,5.9*,-88,4
O=C(O)CCCC(=O)OCCCc1cc2ccccc2c(=O)o1,-1,.,0,-2,.
COc1ccc(/C=N/Nc2cn[nH]c(=O)c2Cl)cc1,-78,-8,5.4*,-108,5.9*
CCOC(=O)c1cc(C(C)(C)C)nc(SC)c1C#N,2,-4,6.2*,-10,3
Cc1[nH]c2ccccc2c1/C=N/NC(N)=S,6,-3,5.8*,-7,4.7*
CC(C)(C)OC(=O)NC(Cc1ccccc1)C1CC(C#N)C(=O)O1 (stereo unspecified),0,.,.,-1,.
COc1ccc(/C=C2\Oc3cc(OCC(=O)N4CCC[C@H]4C(=O)O)ccc3C2=O)c(OC)c1OC,-116,-7,5.1*,-138,5.5*
Clc1ccccc1OCCCn1ccnc1,0,0,-2,-3,.
O=C(C1CC1)n1ccc2ccc(-c3ccc4ccn(Cc5ccccc5)c4c3)cc21,-3,.,.,-5,.
Cc1ccccc1C1=NC(C(F)(F)F)(C(F)(F)F)c2c(n(C)c(=O)n(C)c2=O)N1,2,-6,5.4*,-4,3
CC(C)C[C@H]1CNC(=O)C(=O)N1C[C@@H]1CCCN1C[C@H](Cc1ccc(O)cc1)N1C[C@H](Cc2ccccc2)N(CC2CCCCCC2)C(=O)C1=O,-47,-4,0,-67,.
COc1ccc(/C=C2\Oc3cc(OCC(=O)N4CC(O)C[C@H]4C(=O)O)ccc3C2=O)c(OC)c1OC (stereo partly specified),-120,1,4.9*,-153,3
SMILES,PLC-gamma1 inh,MsrA act,MsrA inh,PLC-beta3 inh,MsrA conf
O=Cc1cnc(N2CCN(Cc3ccccc3)CC2)s1,3,-3,4,3,.
Cc1ccsc1/C=N\Nc1cn[nH]c(=O)c1Cl,-68,-6,4,-77,.
Cc1cc(C)c[n+](-c2[nH]c(=O)sc2/C=N/N=C(\N)[S-])c1,3,-6,5.4*,5,5.5*
O=C(N/N=C/C(Cl)=C/c1ccccc1)c1ccncc1,-8,-4,4.9*,-10,4
CCOc1ccc(Cl)cc1C(c1c(C)[nH][nH]c1=O)c1c(C)[nH][nH]c1=O,-5,-5,0,-16,.
O=C(NC1CCCCC1)C1CCN(S(=O)(=O)N2CCCCCC2)CC1,-2,-3,-1,0,.
O=C(NCc1ccccc1)[C@H]1CCCN1C(=O)[C@H]1CCCN1C(=O)c1ccc(F)cc1,2,.,1,-2,.
CSc1ccc(/C=C(\C(=O)O)c2ccc(S(=O)(=O)N3CCCCC3)s2)cc1,-175,-16,5.9*,-170,2
C=CCSC1=N/C(=C\c2ccc3c(c2)OCO3)C(=O)S1,-1,-6,1,-1,.
